Assay outcomes from PubChem BioAssay.
Arbovirus inh: antivirals against arbovirus infection, primary screen, cell-based, full library, 10K replicate subset. hit rate 0.37% among 200,000. arbovirus infection cell-based antiviral screen. inhibition, % at 10 µM. AID 1251, 2008; in the data active means inhibition above about 30%
Efa HMGR inh: inhibitors of E. faecalis class II HMGR, primary screen, biochemical, Enterococcus faecalis. HMG-CoA reductase (Enterococcus faecalis, mvaE). purified E. faecalis HMGR, NADPH absorbance 340 nm kinetic. inhibition, % at 10 µM. hit rate 0.41% among 190,000;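 active means inhibition above a set limit, the median over all tested compounds plus 3 SD, cut at about 9.5% in these data; inconclusive means no clear call, values can overlap the other calls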;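 further: enzyme runs in reverse so mevalonate oxidation gives rising NADPH absorbance; 0% = complete reaction with DMSO and 100% = background rate lacking mevalonate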
Insulin prom up: insulin promoter activators in MIN6 cells, imaging, high-content screening, mouse beta cells; z-score at 5 µM; hit rate 0.3% among 190,000; MIN6 insulin promoter-GFP reporter; stronger effect = higher value;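 active means z-score above 3 at 5 µM with at least 500 cells counted in the well; inconclusive means wells under 500 cells, flagged as cytotoxic or low count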
Autophagy mod: autophagy modulators in MEF cells, primary screen, imaging, high-content, MEF GFP-LC3; calls only at 10 µM (by protocol); MEF GFP-LC3 puncta imaging; test concentration mostly 10 µM; AID 463193, 2010; hit rate 0.98% among 190,000;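 active means percentage of spot-positive cells more than 3 SD above its plate mean, without a fluorescence outlier flag or 80% toxicity; inconclusive means no clear call, values can overlap the other calls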;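 further: spot-positive cell cutoff set from DMSO-treated cells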
Redox H2O2 prof: compounds producing H2O2 with reducing agent – biochemical, NIH compound library profiling, artefact control for MLSCN library redox annotation, primary screen | DTT-dependent redox cycling H2O2, phenol red/HRP absorbance; 100% = 100 µM peroxide control, 0% = buffer | activation, % at 10 µM | hit rate 0.03% among 200,000;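 active means activation of at least 50% relative to the plate's high and low controls in the primary single-dose screen; inactive means activation below 50%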;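 further: compound incubated with DTT at 0.8 mM final as the reducing agent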
NCF1 inh: p47phox/p22phox peptide binding inhibitors, primary screen, biochemical, uHTS, NADPH oxidase regulatory subunit. Neutrophil cytosol factor 1 (Homo sapiens), P14598. fluorescence polarization, 2 h. inhibition, % at 24.7 µM. hit rate 0.53% among 220,000;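 active means inhibition above about 30%, limit read from the data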;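 further: 0% = p47phox with labelled peptide and 100% = labelled peptide alone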
Target sequence (P14598 whole entry, looked up): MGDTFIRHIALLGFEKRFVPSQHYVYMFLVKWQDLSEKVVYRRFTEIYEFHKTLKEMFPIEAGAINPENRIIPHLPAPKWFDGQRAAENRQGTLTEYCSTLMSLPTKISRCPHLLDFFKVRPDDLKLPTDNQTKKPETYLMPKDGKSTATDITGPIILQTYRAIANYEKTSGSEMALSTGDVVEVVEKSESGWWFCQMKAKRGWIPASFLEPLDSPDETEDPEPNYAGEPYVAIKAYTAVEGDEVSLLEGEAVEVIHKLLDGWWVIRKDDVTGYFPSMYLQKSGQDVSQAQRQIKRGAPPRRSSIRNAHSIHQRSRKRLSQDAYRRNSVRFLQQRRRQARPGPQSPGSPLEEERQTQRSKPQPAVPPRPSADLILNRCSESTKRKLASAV
* marks the source's active call; other numbers are inactive results; i = inactive; ? = inconclusive; . = not tested or not shown; + = active, no number. In the library only some 2.2% were active in any assay of this set; here they are far more common.

SMILES | Arbovirus inh | Efa HMGR inh | Insulin prom up | Autophagy mod | Redox H2O2 prof | NCF1 inh
Cc1ccc(-c2nc3cccnc3s2)cc1NC(=O)c1ccco1 | . | . | . | i | 0.1 | .
COc1ccc(Cl)cc1NC(=O)C1CCCO1 (centres undefined) | -4.0 | 1.0 | 0.84 | i | -0.6 | -8.9
O=C(O)c1ccc(COc2ccccc2/C=C2\NC(=O)N(Cc3ccc(F)cc3)C2=O)cc1 | -0.9 | 10.9* | -0.33 | i | -1.5 | -15.1
COc1cc(/C=C2\SC(=Nc3ccccc3)N(CCc3c[nH]c4ccccc34)C2=O)ccc1OC(C)C(=O)O (centres undefined) | -13.2 | 1.5 | 0.02 | i | 0.3 | -55.6
COc1ccc(OC)c(N)c1 | -12.9 | -1.9 | 0.42 | i | 0.3 | 106.3*
CCOC(=O)C1C(c2ccc(O)c(O)c2)NC(=S)NC1(O)C(F)(F)F (centres undefined) | 3.0 | -0.8 | 0.28 | i | 2.8 | -9.9
O=C(Nc1ccccc1)c1cc([N+](=O)[O-])ccc1Cl | . | . | 0.64 | . | . | 41.8*
CCNc1nc(NC(C)C)nc(NC(C)(C)C)n1 | 25.5 | 13.0* | -1.33 | i | -0.1 | -3.6
O=C(NCCCl)Nc1cccnc1Cl | 10.8 | -1.9 | 0.62 | i | -0.2 | 1.8
O=C(NC(C(=O)N/N=C/c1cccnc1)c1n[nH]c(=O)c2ccccc12)c1ccccc1 (centres undefined) | . | . | -0.74 | . | . | -3.5
NC(=O)N/N=C/C=C/c1ccc(F)cc1 | . | . | 0.35 | . | . | -1.7
Cc1nc(N2CCc3ccccc3C2)[nH]c(=O)c1Cc1ccccc1 | -4.3 | -6.1 | 1.52 | i | -0.1 | 1.4
COc1ccccc1N=Nc1nc(-c2ccccc2)c(-c2ccccc2)[nH]1 | -1.3 | -2.6 | -0.89 | i | -0.8 | 119.1*
O=C(NCC1COc2ccccc2O1)C1CCCN(S(=O)(=O)c2cnc[nH]2)C1 (centres undefined) | . | . | -0.38 | i | -0.6 | .
Cc1cc(NS(=O)(=O)c2ccc(NC(=O)c3ccco3)cc2)nc(C)n1 | 4.7 | -0.3 | -0.84 | i | 0.2 | -3.8
COc1cc(CNCc2ccc(SC)cc2)cc(OC)c1 | 9.2 | -2.5 | -0.93 | i | 0.5 | -32.5
CS(=O)(=O)N1CCN(c2ccccc2NC(=O)c2ccco2)CC1 | 5.6 | -0.4 | 1.42 | i | 3.6 | -2.1
O=C(Cn1c(=O)oc2cc(S(=O)(=O)N3CCCCC3)ccc21)N1CCc2ccccc21 | -20.1 | -5.0 | -0.7 | + | -0.5 | -13.2
Cc1ccc(S(=O)(=O)N2CCCCC2)cc1C(=O)Nc1ccc(S(=O)(=O)Nc2ncccn2)cc1 | . | . | 0.2 | . | . | -1.6
CCOc1ccc2nc(NC(=O)Nc3cccs3)sc2c1 | 35.7* | 3.5 | 1.71 | i | 0.1 | -23.3
CSCC[C@H](NC(=O)Nc1ccc(S(N)(=O)=O)cc1)C(=O)O | . | . | 0 | . | . | -12.7
Cc1ccc(Cl)cc1N1CCN(C(=O)c2ccc3nc[nH]c3c2)CC1 | -4.8 | -1.6 | 0.05 | i | -0.5 | 122.9*
Oc1cccc2ccc(/C=C/c3cccs3)nc12 | -11.9 | -0.6 | -0.62 | + | 0.4 | -12.9
C/C(=N/NC(=O)c1cccs1)c1ccc(NC(=O)COc2ccc(Cl)cc2Cl)cc1 | 1.3 | 2.5 | 0.8 | + | -8.2 | 5.6
CN1CCN(/N=C/c2ccc(N(C)c3ccccc3)cc2)CC1 | -0.6 | -6.7 | -0.17 | i | -1.2 | -4.4
CC(=O)NNc1cc(C)nc(N)n1 | . | . | 1.44 | . | . | -5.9
CSc1ccc(/C=c2\s/c(=C\C(=O)C(C)(C)C)n(CC(=O)NCCC3=CCCCC3)c2=O)cc1 | 8.2 | -6.8 | -0.59 | + | 0.8 | -59.5
Cc1c(N2CCCC2)cc2c(c1NC(=O)c1ccccc1Cl)C(C)(C)CC2(C)C | . | . | 0.25 | . | . | -71.2
Cc1c(S(=O)(=O)N2CCOCC2)c(=O)n(C)c(=O)n1C | 3.8 | -5.6 | -0.04 | i | 0.1 | -2.4
O=S(=O)(NCC1CCCO1)c1ccc(-c2ccc(Cl)cc2)cc1 (centres undefined) | 0.9 | -5.4 | -0.56 | + | 0.3 | -6.3
